# Reference: paper PMC7819943, “Rice protein-binding microarrays: a tool to detect cis-acting elements near promoter regions in rice”
# Whole data set: some 68,000 sequences, median “fluorescence intensity (a.u.)” near 9,100, cut for the highest 2% near 16,000. What follows is part of a selection rich in the highest values, with near analogues and random picks from the rest.
# Target: OsWRKY34 (Oryza sativa, UniProt Q0JBA9 1-250)
# Assay: protein-binding microarray (RPBM); PBS, 2% BSA, 51.3 ng/ul salmon testes DNA, 50 uM zinc acetate, 200 nM TF, 25 C, 1 h; high values mean tight binding
# Details: protein: recombinant; tags: N-terminal polyhistidine and DsRed monomer fusion (pET32a); label: CyDye5-dUTP incorporated in the synthesized complementary strand; 3' TTTTT single-stranded linker to array surface; dsDNA, one strand shown
# Method in brief: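 Binding signal here means per-feature fluorescence intensity in arbitrary units. The values were read on an Axon 4000B scanner after a custom Agilent array, double-stranded by primer extension with Cy5-dUTP, was incubated with 200 nM protein at 25 °C for 1 h in PBS with 2% BSA, salmon testes DNA and 50 µM zinc acetate, then washed. The proteins were transcription factors with an N-terminal polyhistidine tag and DsRed, expressed in E. coli BL21-CodonPlus and purified on Ni–NTA.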
# Sequence of OsWRKY34 (Q0JBA9 entry or part of it): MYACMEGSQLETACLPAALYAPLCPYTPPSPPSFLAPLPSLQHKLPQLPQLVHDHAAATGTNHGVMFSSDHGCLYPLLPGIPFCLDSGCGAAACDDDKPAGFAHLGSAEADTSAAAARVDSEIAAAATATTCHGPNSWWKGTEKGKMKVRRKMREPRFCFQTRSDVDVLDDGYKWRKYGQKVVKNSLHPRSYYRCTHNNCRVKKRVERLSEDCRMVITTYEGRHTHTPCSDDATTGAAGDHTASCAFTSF
row,Sequence,binding signal
1,TATGTTCGGTATCGTATTAAATCTACTCCTATTTGTACCTCGGAGTCACCTAGTGCAG,8570 fluorescence intensity (a.u.)
2,GATGTACTGAACTGTTTTTTTTTTCGTTTTTAATTTCTAGCGGAGTCACCTAGTGCAG,8550 fluorescence intensity (a.u.)
3,GTTTCATCTTCTTGTGGGCTTTTCTGGTGAACTCAATTCACGGAGTCACCTAGTGCAG,8250 fluorescence intensity (a.u.)
4,CTGGGGTTAGTTCTATGGATATTTGCTACTCCTGTTGATACGGAGTCACCTAGTGCAG,8220 fluorescence intensity (a.u.)
5,TGGCAGGGTTGCATGGTTCTGGAGGGCGGGCTGTTATATTCGGAGTCACCTAGTGCAG,13500 fluorescence intensity (a.u.)
6,TCCGTATTTTAATGTATGACGCTGTTGACTTTCGACCTACCGGAGTCACCTAGTGCAG,13900 fluorescence intensity (a.u.)
7,GTGTCATTCTCCTCACACGCCGGTCTCCATGAGCGAGTTTCGGAGTCACCTAGTGCAG,8110 fluorescence intensity (a.u.)
8,GATTTCTTTGTTGATTTTATTGGTTTTCTCCTAATCTTGCCGGAGTCACCTAGTGCAG,8820 fluorescence intensity (a.u.)
9,CTCTCGACCACTTCCATTCCTTCCCGGGCTCGCCGCGCCGCGGAGTCACCTAGTGCAG,9780 fluorescence intensity (a.u.)
10,GTGGTGGTGGTGGTGGTGGTGGTGGTGGTGCACGGCCATGCGGAGTCACCTAGTGCAG,16400 fluorescence intensity (a.u.)
11,GGGAGGGCAACTGAAGAGGAGTGGCGAGGGAGGGCTTTTGCGGAGTCACCTAGTGCAG,12200 fluorescence intensity (a.u.)
12,TGTTCTGCCGGGGTTGTTGCTTACTGATGCAAAACTCTTTCGGAGTCACCTAGTGCAG,9240 fluorescence intensity (a.u.)
13,ATACATGACGCCGTTGATTTTTTAATCAACGTTTGACCATCGGAGTCACCTAGTGCAG,8210 fluorescence intensity (a.u.)
14,TGGTTTTGGCAGCTGCTGTGTGCACTTGTGGGTTTTTTCTCGGAGTCACCTAGTGCAG,8960 fluorescence intensity (a.u.)
15,AGGTCAACAACCAGTGTCAAGATCTGACCATGCAATTAGCCGGAGTCACCTAGTGCAG,17600 fluorescence intensity (a.u.)
16,TCACTCATGCAGAGTCACAGCTTGTATAGTTGTAATGCATCGGAGTCACCTAGTGCAG,9000 fluorescence intensity (a.u.)
17,ATATGTCAAGTTTGGTGGATATAGTTGTTTGGCCTTTTACCGGAGTCACCTAGTGCAG,11700 fluorescence intensity (a.u.)
18,CTTCAAACTTTTAATTTTTCCGTCACATCGAACTTTTCTACGGAGTCACCTAGTGCAG,9760 fluorescence intensity (a.u.)
19,CGTTGGAAAGCTACTGTTTTGACCCGTTCACACCACTACGCGGAGTCACCTAGTGCAG,9680 fluorescence intensity (a.u.)
20,TTGGTCTCTCCTCGTCGCTGGGGTTCTTTGTTCTTGTAGTCGGAGTCACCTAGTGCAG,10000 fluorescence intensity (a.u.)
21,GCCTCTCGTGGGCCGTCGCCGCCCACCCGCCCGGACACGTCGGAGTCACCTAGTGCAG,8380 fluorescence intensity (a.u.)

row,Sequence,binding signal
1,GGAGTGTGGCGGAGCGGGAGTTCGCGGGCGGACGGCGGGGCGGAGTCACCTAGTGCAG,11700 fluorescence intensity (a.u.)
2,ATCCCACCGTGGCGCCACCCTATTGGGCCCTACTCTTCAGCGGAGTCACCTAGTGCAG,8780 fluorescence intensity (a.u.)
3,GGACCACCCTGCCGCGGACATCACCCATCTCGTCATCTCCCGGAGTCACCTAGTGCAG,9570 fluorescence intensity (a.u.)
4,ATCATTCCTAACTGCCTGGTCGTACTTCTCTGTATTTTGTCGGAGTCACCTAGTGCAG,17500 fluorescence intensity (a.u.)
5,TTTATTAAACCTAGTTAATCCATTGTTAGCAAATATTTAACGGAGTCACCTAGTGCAG,23300 fluorescence intensity (a.u.)
6,ATAATATATAATCAAACAAAAAAATGGACTATAATCTCTCCGGAGTCACCTAGTGCAG,64400 fluorescence intensity (a.u.)
7,AATTGCTGTTGACCTGTTGTTGTGCTCCAACATCCAAACACGGAGTCACCTAGTGCAG,8290 fluorescence intensity (a.u.)
8,ATGTCACCAAGCGGTATAGGTCTGAATGTATTGATGTGCCCGGAGTCACCTAGTGCAG,9370 fluorescence intensity (a.u.)
9,TTTAGGGGTGTTTGGTTGAGGGGTGAGTGGGATGGGTTGGCGGAGTCACCTAGTGCAG,10300 fluorescence intensity (a.u.)
10,CTACACTGTCTTGCTCGCTCATTGTCTCTCTCTGCATTTGCGGAGTCACCTAGTGCAG,8580 fluorescence intensity (a.u.)
11,ATCCTCCGCCGCCGCCTCACCTCCTCCGCCACCGCGCTCGCGGAGTCACCTAGTGCAG,8270 fluorescence intensity (a.u.)
12,ACTCCCTCCGTATTTTAATATATGACGCCGTTGACTTATTCGGAGTCACCTAGTGCAG,13800 fluorescence intensity (a.u.)
13,GCTAGGTCAACTTTGCTCTCAGCTCTCGCTCCCGATGCCACGGAGTCACCTAGTGCAG,9760 fluorescence intensity (a.u.)
14,AGAGGGGAGGGAGGAGGATTATGGTTTTTTTTCTCTAAAACGGAGTCACCTAGTGCAG,16700 fluorescence intensity (a.u.)
15,TGGAGAGCGTTGCTTTTTTTGGGCGGGTTTGGATTTTTATCGGAGTCACCTAGTGCAG,21600 fluorescence intensity (a.u.)
16,GCTAGGGTTTTTGGGTTCACTTTGAGGCTGTTTGGTTGGTCGGAGTCACCTAGTGCAG,15100 fluorescence intensity (a.u.)
17,ACTCCCTTGCTTTTTCTCGCTATCAATCACAATAATCCAACGGAGTCACCTAGTGCAG,9590 fluorescence intensity (a.u.)
18,GGCACCGGCGGAGGGGCGCGGGAGGGGAGGCGGCGGCGAGCGGAGTCACCTAGTGCAG,15600 fluorescence intensity (a.u.)
19,GGTTGTCGTCGTCGTCGTGGCCTACGCCTTCGCTGCTGCTCGGAGTCACCTAGTGCAG,10600 fluorescence intensity (a.u.)
20,GCCATTGACAGCGTTGACCAAGTCAGCCGCTCCAGCCTCTCGGAGTCACCTAGTGCAG,14200 fluorescence intensity (a.u.)
21,TCACCCTTCACCTGCATGATCCTCTCTTTTTCAATCCCTCCGGAGTCACCTAGTGCAG,9340 fluorescence intensity (a.u.)

row,Sequence,binding signal
1,CACATGTTATTACCACCTCATTTTGCGTAAAACACTTAATCGGAGTCACCTAGTGCAG,8460 fluorescence intensity (a.u.)
2,TCGCTTTTTACTTTTTATTTTTTTACACATCCGACTCAAACGGAGTCACCTAGTGCAG,8260 fluorescence intensity (a.u.)
3,GGGTTATTCTTTGCATGATATTTGACGTTTTTTCTCGCTGCGGAGTCACCTAGTGCAG,9920 fluorescence intensity (a.u.)
4,TGTGCCCGCTGCGCCAAGGGCTACGCCGTCCAGTCCGACTCGGAGTCACCTAGTGCAG,48500 fluorescence intensity (a.u.)
5,ATGGTCAAACATGTGCTAAAAAGTCAACGGTGTCAAACATCGGAGTCACCTAGTGCAG,17700 fluorescence intensity (a.u.)
6,TTCTTTTCGCTAGTGATGTCTAGCGTTTCTTTTGACAAATCGGAGTCACCTAGTGCAG,8560 fluorescence intensity (a.u.)
7,CTCTCGGTCGTCGGCCTCGTCCTCCGGGCCGGCATTCATCCGGAGTCACCTAGTGCAG,8560 fluorescence intensity (a.u.)
8,CTGGATTGATTGGGAGTGTTGGGTTTCGGGCTAGATCTGGCGGAGTCACCTAGTGCAG,9850 fluorescence intensity (a.u.)
9,TCTGAAGATGAGAGAGAGCTCACAGTTTATGGTTTTTGTACGGAGTCACCTAGTGCAG,8830 fluorescence intensity (a.u.)
10,CCTTGTATTCGGCCCGCACACGCCAACCTGTCCTGTTCTGCGGAGTCACCTAGTGCAG,9600 fluorescence intensity (a.u.)
11,AACTCAGTCTCAGCTCACATGATGCATCATCAGCCATGGCCGGAGTCACCTAGTGCAG,8200 fluorescence intensity (a.u.)
12,CGGCCGTCCGCCATCTGCAAAAGGTGTTTTTTCACATGCCCGGAGTCACCTAGTGCAG,8560 fluorescence intensity (a.u.)
13,CACCGTTGACTTTTTAGCACATATTTGACCGTTTGTCTTTCGGAGTCACCTAGTGCAG,39100 fluorescence intensity (a.u.)
14,GGTGCGTGTTCGGGATGGGGTTCGGGTTCAATTTCAGGTTCGGAGTCACCTAGTGCAG,16700 fluorescence intensity (a.u.)
15,TGCTAAACCTGTGGTGTTAAATCTGGCTGGTTGCCTGTCTCGGAGTCACCTAGTGCAG,9280 fluorescence intensity (a.u.)
16,CTATAATTATTTGTCGACTAAATCTGCCTTTCATCTTTCTCGGAGTCACCTAGTGCAG,8160 fluorescence intensity (a.u.)
17,GTTTCCTTCGTTTCAGATTACTCATTATTTTAGCTTTTTTCGGAGTCACCTAGTGCAG,13800 fluorescence intensity (a.u.)
18,TCAAACATTTAAAAAAAAAGTCAACGGCGTCAAATATTTTCGGAGTCACCTAGTGCAG,8470 fluorescence intensity (a.u.)
19,AATGTATTTGTCTTATGTTAAATATATTACTACTCTTTTTCGGAGTCACCTAGTGCAG,8080 fluorescence intensity (a.u.)
20,GCTGTCGTCCCTGCTGTTCTTGGTGTGCTTCTTCACTGTCCGGAGTCACCTAGTGCAG,13600 fluorescence intensity (a.u.)
21,CGGAGGGAGGCGGAGGCGGTGGTGGTGGTGGTGGTGCCGGCGGAGTCACCTAGTGCAG,12500 fluorescence intensity (a.u.)

row,Sequence,binding signal
1,GATTCTAGTCAAATTTCTTTTAATTTTGACTACGTTTATACGGAGTCACCTAGTGCAG,11200 fluorescence intensity (a.u.)
2,CCATCCCGCCGCCACCGCCGCCGCCGCCGCCTCATCCTCCCGGAGTCACCTAGTGCAG,9300 fluorescence intensity (a.u.)
3,GGGCCTAGTTTTTCCAGGTAAAGTTGACCAAAAGTCTTCACGGAGTCACCTAGTGCAG,8890 fluorescence intensity (a.u.)
4,GCCGGTCTCCTCCCCGCCACCGCCGCCGCCGCCGCCAATGCGGAGTCACCTAGTGCAG,8650 fluorescence intensity (a.u.)
5,TCCGTGTCCAATGTTTGACCATCCGTCTTATTTAAAAAAACGGAGTCACCTAGTGCAG,8070 fluorescence intensity (a.u.)
6,TGGCTGCCGGACTTGGGAGGGACACTGGGTTGGTTGTGGGCGGAGTCACCTAGTGCAG,9440 fluorescence intensity (a.u.)
7,GGGCGCCGGTATGCTTCTTCCATTCCACCTATGTGTTTCTCGGAGTCACCTAGTGCAG,9490 fluorescence intensity (a.u.)
8,TGTGTGGTAGTTCGGGGTGGACCTACTTCTAATTATTGGGCGGAGTCACCTAGTGCAG,14100 fluorescence intensity (a.u.)
9,TGACATTTAAATTCTGTTTCTCTCTTTGTGTTTTAGTTCCCGGAGTCACCTAGTGCAG,9720 fluorescence intensity (a.u.)
10,CAATGCACTGTTCATCTTCAGTAGTTATGTTTTCTCAGTGCGGAGTCACCTAGTGCAG,10400 fluorescence intensity (a.u.)
11,GCTATGTAATGTCCCATCCGTGCTGTATAGTTTGGGTTTTCGGAGTCACCTAGTGCAG,17200 fluorescence intensity (a.u.)
12,GGATACGGCACCTTTGCGAGCTGCGTCGACCGCTCCGCCGCGGAGTCACCTAGTGCAG,9650 fluorescence intensity (a.u.)
13,ACCTCGGTAATAAAAGATGATCTAACGTAAAATTTATTATCGGAGTCACCTAGTGCAG,23300 fluorescence intensity (a.u.)
14,GCCGTATTTGTTTTTTTGGGATTTGGGGTTTGGATACTTGCGGAGTCACCTAGTGCAG,18700 fluorescence intensity (a.u.)
15,GATACCGTTGACTTTTTAGCACATATTTGACCGTTCGTCTCGGAGTCACCTAGTGCAG,39400 fluorescence intensity (a.u.)
16,CGAGTCGAGCTTTTCTTTCTTTGGTTGGTTGGTTGGTGTTCGGAGTCACCTAGTGCAG,19600 fluorescence intensity (a.u.)
17,TTCCTTTTGTGTTGTTTCCCTTTCAGTTTCATCTTTTGCTCGGAGTCACCTAGTGCAG,8110 fluorescence intensity (a.u.)
18,TGTTCTGGTTCGGATCTGAGCGGGTGTTGGGTGTTTTCAACGGAGTCACCTAGTGCAG,9230 fluorescence intensity (a.u.)
19,ATTGGATCCGGGGAGGAGGAGGTGGGGTTCGGTTTCGTGCCGGAGTCACCTAGTGCAG,11600 fluorescence intensity (a.u.)
20,ACTATCTTAGCCATTCCAACGCCGTCTTTCCTCGGTCCTCCGGAGTCACCTAGTGCAG,12500 fluorescence intensity (a.u.)
21,ACCATCACTTTTACTCTCTTTCTGCCTTAAAATCTCAATACGGAGTCACCTAGTGCAG,8590 fluorescence intensity (a.u.)
